Test results taken from PubChem BioAssay AID624330 (Southern Research Specialized Biocontainment Screening …, 2012).
Where “and” joins values, the source holds several entries; their conditions need not be identical. Identical values can stand only once. Among all 340,000 compounds or so, about 2,100 (0.62%) were called active.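 How the source made its calls: active means first-screen hits whose inhibition reached a set limit at any dose in the follow-up dose series; inconclusive means inhibition above the set first-screen limit but never retested; inactive means the rest.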 The list is a sample of the results. Potency and affinity values are given separately.

target: Rac GTPase-activating protein 1 (Homo sapiens) (UniProt Q9H0H5); experiment: blockers of MgcRacGAP-driven Rac1 GTP hydrolysis – biochemical, ADP Hunter fluorescence, primary and confirmatory, confirmation (AID 624330); conditions: MgcRacGAP-stimulated Rac1 GTP hydrolysis, at 30 µM, stronger effect = higher value, GST-tagged Rac1 F28L mutant substrate;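 further: fluorescence reports GDP produced by GAP-driven GTP hydrolysis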
Sequence (Q9H0H5 whole entry, looked up): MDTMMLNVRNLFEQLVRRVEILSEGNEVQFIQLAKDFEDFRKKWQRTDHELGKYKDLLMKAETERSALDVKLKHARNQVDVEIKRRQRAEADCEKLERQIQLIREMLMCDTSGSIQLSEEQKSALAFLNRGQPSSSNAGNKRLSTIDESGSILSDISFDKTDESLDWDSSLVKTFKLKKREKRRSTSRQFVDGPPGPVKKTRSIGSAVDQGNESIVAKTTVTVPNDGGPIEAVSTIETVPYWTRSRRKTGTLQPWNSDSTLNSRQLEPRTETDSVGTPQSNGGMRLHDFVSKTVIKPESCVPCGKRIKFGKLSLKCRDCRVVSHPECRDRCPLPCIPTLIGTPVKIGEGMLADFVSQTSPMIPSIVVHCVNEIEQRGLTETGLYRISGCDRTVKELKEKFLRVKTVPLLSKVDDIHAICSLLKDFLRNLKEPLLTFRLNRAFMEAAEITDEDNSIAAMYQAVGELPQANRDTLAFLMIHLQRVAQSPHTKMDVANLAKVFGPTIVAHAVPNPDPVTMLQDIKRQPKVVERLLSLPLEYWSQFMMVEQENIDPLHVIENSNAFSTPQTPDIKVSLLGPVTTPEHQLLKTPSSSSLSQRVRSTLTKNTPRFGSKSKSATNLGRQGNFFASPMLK

inhibition, inactive:
COc1ccc(N(C(=O)COc2ccc(C)cc2)S(=O)(=O)c2ccc(C)cc2)cc1 3.97%
O=C1/C(=C/c2cccc(F)c2)Oc2cc(O)ccc21 6.11%
O=C1/C(=C/c2ccc(Br)cc2)Oc2cc(O)ccc21 7.31%
CC(C)(C)c1ccc(/C=C2\Oc3cc(O)ccc3C2=O)cc1 5.28%
COc1ccc(/C=C2\Oc3cc(OCC(N)=O)ccc3C2=O)cc1OC 10.9%
O=C(COC(=O)CNC(=O)c1ccc(Br)cc1)NCCC1=CCCCC1 11.9%
Cc1cccc2cc(CN(CC(C)C)S(=O)(=O)c3ccccc3)c(=O)[nH]c12 8.17%
O=c1c2ccccc2c(C=Nc2ccc(Cl)cn2)c(O)n1-c1cc(Cl)ccc1N1CCOCC1 12.5%
Oc1ccc2c(c1)c1ccccc1c1ncccc21 17.4%
Brc1cc2[nH]cnc2c2ccccc12 8.14%
CCN(CC(=O)Nc1c(F)cccc1F)C(=O)c1cccc(S(=O)(=O)N(C)c2ccccc2)c1 2.67%
COC(=O)C=CSC(=S)C1CCCC1=N (stereo unspecified) 6.77%
COc1ccccc1-c1cn(-c2ccccc2)c(=S)[nH]1 10.3%
N#CCCn1c(SCC(=O)c2c[nH]c3ccccc23)nc2ccccc21 15.1%
Cc1nn(-c2cc(C(F)(F)F)ccc2Cl)c2nc(C(Cl)(Cl)Cl)[nH]c(=O)c12 9.52%
COc1ccc(C2C3=C(CC(C)(C)CC3=O)Oc3ncn(Cc4ccccc4)c(=N)c32)cc1 (stereo unspecified) 2.61%
COc1cc(/C=C/C(=O)O)ccc1OCc1ccc([N+](=O)[O-])cc1 7.48%
COC(=O)C(=Cc1ccc(OCc2ccc([N+](=O)[O-])cc2)c(OC)c1)C(=O)OC 13.9%
C/C(N)=C(/C#N)C(=O)CSc1nnc(SCc2ccc(Cl)cc2)s1 2.43% and 2.31%
COc1cc(C(=O)NNC(=O)CNC(=O)C2CCCCC2)ccc1OC(C)C 0.59%
Cc1ccc(S(=O)(=O)N2[C@@H](c3ccc(F)cc3)C(C(=O)O)=C[C@H]2CC2CCCC2)cc1 11%
O=C(CN1C(=O)c2ccccc2C1=O)Nc1ccccc1 1.35%
CN1CC(=O)N(CC(=O)Nc2ccc(F)cc2)c2ccccc2C1=O -12.2%
Cc1ccc(NC(=O)CN2C(=O)c3ccccc3C2=O)cc1 10.7%
CCOc1ccc(NC(=O)CCN2C(=O)c3cccc([N+](=O)[O-])c3C2=O)cc1 3.27%
CN(C)c1ccc(NC(=O)CN2CCc3ccccc3C2)cc1 14.3%
CN(C)c1ccc(NC(=O)CN2C(=O)CC(c3ccccc3)=Nc3ccccc32)cc1 30.9%
CN1CC(=O)N(CC(=O)NCc2ccc(F)cc2)c2ccccc2C1=O 1.75%
COc1ccc(NC(=O)CCN2C(=O)c3cccc([N+](=O)[O-])c3C2=O)cc1 6.66%
COC(=O)Nc1nnc(-c2ccc(OC)cc2)s1 16%
COc1ccc(C(=O)NNC(=O)COc2ccc(Cl)cc2C)cc1S(=O)(=O)N1CCOCC1 6.89%
O=C(NCCN1CCOCC1)C(Sc1ccccc1)c1ccccc1 (stereo unspecified) 15.2%
NCCSc1c(-c2ccc(Cl)cc2)[nH]c2ccccc12 8.34%
O=C(COC(=O)c1c(F)cccc1Cl)NC(=O)Nc1ccc2c(c1)OCCO2 0.21%
CC(=O)NC12CC3CC(C1)CC(C(=O)N1CCN(S(=O)(=O)c4ccccc4[N+](=O)[O-])CC1)(C3)C2 9.33%
COCCNC(=O)c1cc(-c2ccccc2)nn1Cc1cc(C)no1 2.94%
Cc1c(-c2ccccc2)c(=O)oc2cc(O)ccc12 7.91%
O=c1oc2cc(O)ccc2c2ccccc12 17.2%
COc1ccc(F)cc1S(=O)(=O)NCC1CCCO1 (stereo unspecified) 1.18%
O=C(CSc1nc(-c2ccco2)cc(C(F)(F)F)n1)Nc1ccc2c(c1)OCO2 4.87%
Cc1ccc(CNc2nc(C)nc3sc4c(c23)CCC4)cc1 5.5%
Cc1nc(Nc2cccc(O)c2)c2c3c(sc2n1)CCC3 10.2%
O=C(c1cccc(S(=O)(=O)N2CCCCCC2)c1)N1CCN(c2ccccc2F)CC1 2.31%
O=C(CSc1ccccc1)N1CCCC(Nc2ccccc2)C1 (stereo unspecified) 8.49%
O=C(CCCn1cncn1)N1CCCC(Nc2ccc(F)cc2)C1 (stereo unspecified) 5.12%
CC(C)c1ccc(NC2CCCN(C(=O)CCCn3cncn3)C2)cc1 (stereo unspecified) 6.88%
COc1ccc(NC2CCCN(C(=O)CSc3ccccn3)C2)cc1OC (stereo unspecified) 30.4%
O=C1CCCN1CCC(=O)N1CCCC(Nc2ccc(F)c(F)c2)C1 (stereo unspecified) 7.57%
COc1ccccc1OCC(=O)N1CCCC(Nc2ccc(F)c(F)c2)C1 (stereo unspecified) 7.15%
O=C1CCCN1CCC(=O)N1CCCC(Nc2ccc(F)cc2)C1 (stereo unspecified) 7.82%
COc1ccccc1OCC(=O)N1CCCC(Nc2ccc(C)c(C)c2)C1 (stereo unspecified) 14.2%
C[C@@H]1CN([C@@H](C)CO)C(=O)c2cc(Br)cnc2O[C@@H]1CN(C)C(=O)Nc1ccc(F)cc1 9.67%
C[C@H](NC(N)=O)C(=O)OCC(=O)Nc1ccc(OC(F)F)cc1 5.01%
COc1ccc(C2C(C(=O)NCc3ccco3)CCC(=O)N2c2ccc(OC)cc2)cc1 (stereo unspecified) -1.81%
O=C(CN1CCCC1)Nc1cccc(Cl)c1 6.77%
CN(CCOc1ccc(Cl)cc1)C(=O)c1cccc(S(=O)(=O)N2CCN(c3ccc(F)cc3)CC2)c1 2.42%
COc1cccc(/C=N/n2c(-c3n[nH]c4c3CCC4)n[nH]c2=S)c1OC 10.4%
COc1ccc(/C=N/n2c(SC)nnc2-c2ccccc2)c(OC)c1OC 10.5%
COc1cccc(/C=N/n2c(C3CCCCC3)n[nH]c2=S)c1O 17.5%
COc1ccc(/C=N/n2c(C)nnc2C)c(OC)c1OC 8.6%
COc1ccc(/C=N/n2c(-c3ccc(C)cc3)n[nH]c2=S)cc1OC 8.75%
COc1ccc(/C=N/n2c(SC)nnc2-c2ccccc2)cc1C 12.1%
COc1ccc(/C=C/C(=O)OC2CCCCC2CN(C)C)cc1 (stereo unspecified) 1.25%
CCN1CNC(=S)N(c2cccc(C)c2C)C1 7.09%
O=C(O)C1(S(=O)(=O)c2ccc(Cl)cc2)CCC1 6.58%
Cc1cccc(N2N=C(C(=O)Nc3nc(C)cs3)CCC2=O)c1 10.5%
O=C(Nc1cccnc1)c1ccccc1F 6.52%
O=C1Nc2ccccc2C1=NN1CCCCCC1 -3.27%
O=C1Nc2ccccc2/C1=N\N1CCOCC1 3.01%
CCN(Cc1ccccc1)S(=O)(=O)c1ccc(S(=O)(=O)N2CCN(CCC#N)CC2)cc1 -2.32%
Cc1ccc(NC(=O)CN(C)C(=O)CCSc2ccc(F)cc2)cc1 5.93%
COc1cccc(CN(C)C(=O)c2ccc(C)c(S(=O)(=O)N3CCCCC3)c2)c1 3.14%
COCCN(C(=O)CNC(=O)c1cccs1)C(C(=O)NC1CCCC1)c1cccs1 (stereo unspecified) 8.07%
COc1ccc(NC(=S)NCCSc2ccc(Cl)cc2)c(OC)c1 -1.73%
c1ccc(Nc2ccc3c4c(cccc24)CC3)cc1 16.2%
CC(=O)Nc1ccc2c3c(cccc13)CC2 3.29%
COCc1[nH][nH]c(=O)c1C=Nc1ccccc1 9.38%
O=[N+]([O-])c1ccccc1N=Nc1ccc(O)cc1 9.07%
O=C(OCc1ccccc1Cl)c1cccnc1Cl -1.97%
CCCCn1c(N)c(N(CCOC)C(=O)C(C)N2C(=O)c3ccccc3C2=O)c(=O)[nH]c1=O (stereo unspecified) 0.26%
CC(OC(=O)c1ccc(Cl)c([N+](=O)[O-])c1)C(=O)N1CCN(Cc2ccccc2)CC1 (stereo unspecified) 3.69%
CCOc1ccccc1C(=O)NCC(=O)N(C)Cc1ccccc1C 6.49%
COc1ccccc1N(C)S(=O)(=O)c1ccc(C(=O)Nc2cccc(Br)c2)cc1 4.53%
CCc1ccc(-n2c(=O)c3ccccc3n3c(=S)[nH]nc23)cc1 12.2%
COc1cccc(-n2c(=O)c3ccccc3n3c(=S)[nH]nc23)c1 13.7%
CCOC(=O)c1oc2ccccc2c1NC(=O)C(C)(C)C 4.02%
O=C(c1ccccc1)c1ccc(N2CCOCC2)c(F)c1 9.91%
Cc1cccc(C(=O)N2CCC(N3CCC(C(=O)N4CCOCC4)CC3)CC2)c1 7.61%
CCC1Sc2ccccc2N(CC(=O)NC2CC2)C1=O (stereo unspecified) -0.26%
Cc1cc(C)cc(N2C(=O)C=CC2=O)c1 1.25%
O=C(O)c1cccc(N2C(=O)C=CC2=O)c1 9.07%
COc1cccc(C(=O)NCC(c2ccco2)N2CCc3ccccc3C2)c1 (stereo unspecified) 7.73%
Cc1ccccc1N1C(S)=C(C#N)C(=O)NC1c1cccs1 (stereo unspecified) 39%
Cc1cccc(N2C(S)=C(C#N)C(=O)NC2c2ccco2)c1 (stereo unspecified) 48.2%
N#CC1=C(S)N(c2ccc(F)cc2)C(c2cccs2)NC1=O (stereo unspecified) 38.9%
N#CC1=C(S)N(c2ccccc2)C(c2cccs2)NC1=O (stereo unspecified) 53%
